Measurements as given in the supplement of paper PMC9897528.

Tested on: Scedosporium aurantiacum CBS 136046
Experiment: growth inhibition relative to DMSO control (OD600); higher = more antifungal activity, active = 80 or more; extreme values may be limits of the assay
Conditions: 5 µM; 72 h; 37 °C
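Note: conidia screened in RPMI 1640 medium under 5% CO2, growth read by spectrophotometer, medium with 0.5% DMSO serving as the untreated reference.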

Compound	growth inhibition
Cc1cc(O)c2c(c1)C(=O)c1c(I)c(O)c(I)c(O)c1C2=O	2.05% (inactive)
Fc1ccc(-n2cc(Cn3c(-c4cccc(F)c4)nc4ccccc43)nn2)cc1	17.9% (inactive)
c1ccc(Cn2c(-c3ccccn3)nc3ccccc32)cc1	14.3% (inactive)
O=C(Cn1cnc2ccccc2c1=O)Nc1ccccc1	1.51% (inactive)
COc1cc(C)c2c(Oc3cccc(C(F)(F)F)c3)c(OC)cc(NC(C)CCCN)c2n1 (stereo not drawn)	33.4% (inactive)
CC(C)(C)OC(=O)NCc1ccc(C(=O)N[C@H]2CCOC2=O)cc1	15.3% (inactive)
CC(C)Oc1ccc(-n2cnc3cc(/C=C\c4ccc(C(C)(C)O)cc4)ccc32)cc1	28.5% (inactive)
O=C(Nc1nnc(-c2ccc(Cl)cc2)o1)c1ccc(F)cc1	48.5% (inactive)
Cc1ccc(Oc2ccccc2-c2csc(N=C3NCCCN3)n2)c(C)c1	68% (inactive)
O=c1cc(NCCCN[C@@H]2CCOc3c(Br)cc(Br)cc32)[nH]c2ccsc12	17.3% (inactive)
CN1c2ccc(Cl)cc2N(c2ccccc2)C(=O)c2cn(Cc3ccc(CN4CCOCC4)cc3)nc21	17.1% (inactive)
CCCCC(CC)CNC(=N)NC(=N)NCCCCCCNC(=N)NC(=N)NCC(CC)CCCC (stereo not drawn)	85% (active)
Cc1c[nH]c(=O)nc1NCc1ccccc1	10.8% (inactive)
CC(C)Nc1ncnc2c1cnn2-c1ccc(Cl)cc1	10.7% (inactive)
Oc1ccc(NCc2ccccc2OCc2ccccc2)cc1	10% (inactive)
O=C(O)COc1cccc2c1CC[C@](O)(COC(=O)N(c1ccccc1)c1ccccc1)C2	0.943% (inactive)
N[C@H]1CCC[C@H]1C(=O)O	4.68% (inactive)
O=C(O)[C@H]1C2CCC(CC2)[C@@H]1Nc1nc(-c2c[nH]c3ncc(F)cc23)ncc1F	10.2% (inactive)
CC(=O)N1c2ccccc2NC2=C(C(=O)CC(C)(C)C2)C1c1ccc(OCc2ccccc2)cc1 (stereo not drawn)	15.4% (inactive)

Compound	growth inhibition
Nc1nc(Nc2ccc3nc(-c4ccc(F)cc4)cc(N)c3c2)cc(-c2ccccc2)n1	17.1% (inactive)
COc1ccc(CNC(=O)C(NS(=O)(=O)c2ccc3nc(C)sc3c2)C(C)C)cc1 (stereo not drawn)	26.3% (inactive)
CCc1cc(CCC(=O)Nc2ccccc2O)c(O)nc1C	5.23% (inactive)
CC1=C(/C=C/C(C)=C/C=C/C(C)=C/C(=O)Nc2ccc(O)cc2)C(C)(C)CCC1	14.5% (inactive)
C[C@H](c1cccc2ccccc12)N(C)Cc1ccccc1	14.5% (inactive)
CC1(C)C[C@H]1C(=O)N/C(=C\CCCCSC[C@@H](N)C(=O)O)C(=O)O	4.68% (inactive)
NC(=O)[C@@H]1CC[C@@H]2CN1C(=O)N2OS(=O)(=O)O	0% (inactive)
COc1cc(NC(=O)CN2C(=O)NC(c3ccccc3)(c3ccccc3)C2=O)cc(OC)c1	0% (inactive)
CN(C)CC(=O)Nc1ccc2[nH]c(=O)c3ccccc3c2c1	6.77% (inactive)
O=C(NN1C(=O)[C@@H]2[C@@H]3C=C[C@@H]([C@H]4C[C@@H]34)[C@@H]2C1=O)c1ccc(C(F)(F)F)cc1	6.47% (inactive)
OC1O[C@H](CSc2ccc(F)cc2)[C@@H](O)[C@H]1O (stereo partly drawn)	16.7% (inactive)
C[C@@H](NC(=O)c1cccc(-c2cnc(-c3cc4ccccc4cn3)[nH]2)c1)c1ccc(F)cc1	18.9% (inactive)
CNc1nc(=O)[nH]cc1F	2.45% (inactive)
O=C(Cc1ccccc1F)Nc1nc2ccccc2[nH]1	23.9% (inactive)
CC(=O)N[C@H](C)C(=O)N[C@H](Cc1ccccc1)C(=O)O	10.8% (inactive)
CC(=O)N1CCN(c2ccc(OCC3COC(Cn4ccnc4)(c4ccc(Cl)cc4Cl)O3)cc2)CC1 (stereo not drawn)	83.2% (active)
O=c1[nH]c(=O)n(Cc2cccc(Oc3ccccc3)c2)cc1Nc1ccccc1	12.7% (inactive)
O=c1[nH]cnc2c1ncn2[C@H]1CC[C@@H](CO)O1	10.6% (inactive)
CC(C)c1ccc(COc2cccc(-c3cc([S+](C)[O-])c(C#N)c(=O)[nH]3)c2)cc1 (stereo not drawn)	0% (inactive)
